Measurements published in PubChem BioAssay (NCI).
The panel holds about 83,000 compounds, 20% with a hit somewhere; the sample as a whole holds those more often.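 Negative percent growth values reflect cell death: -40 means 40% of the cells present at the start died, and -100 means all died.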 Values without a mark were called inactive. Active and inactive are the calls of the source. How the source made its calls: active means growth percent below 10; inactive means the rest.

How the values were obtained:
Test in all cases: NCI-60 one-dose screen, 48 h (100 = growth as untreated, 0 = no growth, -100 = all killed)
Details in all cases: 10 µM unless noted
[1] = tested on: T-47D breast
[2] = tested on: BT-549 breast
[3] = tested on: MDA-MB-435 melanoma
[4] = tested on: SW-620 colon
[5] = tested on: MCF7 breast
[6] = tested on: HCT-116 colon
[7] = tested on: KM12 colon
[8] = tested on: HCC-2998 colon

| Structure (SMILES) | growth [1] | growth [2] | growth [3] | growth [4] | growth [5] | growth [6] | growth [7] | growth [8] |
| --- | --- | --- | --- | --- | --- | --- | --- | --- |
| NC(N)=N/N=C/c1ccc(Cl)cc1 | 91.5% | 77.4% | -53.2% (active) | 24.5% | 23.5% | 50.8% | 15.5% | – |
| COc1ccc2nc3ccccc3c(NCc3ccc(Cl)cc3)c2c1 | 49.3% | 50.2% | 24.1% | 12.8% | -56.4% (active) | 6.81% (active) | 40.1% | – |
| O=C(CSc1nnc(Cc2ccccc2Nc2c(Cl)cccc2Cl)n1-c1ccccc1)N1N=C(c2ccc3ccccc3c2)CC1c1ccc(Cl)cc1 (stereo not given) | 71.5% | 103% | 98.8% | 108% | 95% | 86.4% | 108% | – |
| Cc1cccc(/C=N/n2c(-c3ccc(Cl)cc3)nc3c(Br)cc(Br)cc3c2=O)c1 | 44.4% | 88% | 66% | 59.1% | 36.7% | 22.2% | 52.4% | – |
| O=C(N/N=C/c1ccc([N+](=O)[O-])cc1)c1ccccc1Nc1ccnc(C(F)(F)F)c1 | 47.2% | 87.4% | 90.2% | -44.6% (active) | 95% | 76.8% | 87.1% | – |
| Oc1c(C(Nc2ccccc2Br)c2ccccc2)ccc2cccnc12 (stereo not given) | 29.9% | 28.3% | 35.7% | 33.7% | 21% | 20% | 32.3% | – |
| CCC(=O)OCc1ccc(OC)cc1 | 103% | 104% | 112% | 111% | 107% | 98.7% | 137% | – |
| CCCCOc1nc2ccc(C)cc2cc1/C=C/C(=O)/C=C(O)/C=C/c1cc2cc(C)ccc2nc1OCCCC | 89.2% | 90.8% | 107% | 107% | 100% | 87.6% | 102% | 108% |
| COc1cccc(C2C(C#N)=C(N)Oc3cc4c(cc32)OCO4)c1 (stereo not given) | 59.9% | 24% | -12.3% (active) | 26.9% | 13.2% | 5.12% (active) | 0.487% (active) | – |
| COc1cc(C2CC(c3ccc(Cl)cc3)=NN2C(C)=O)ccc1Oc1ccnc2cc(Cl)ccc12 (stereo not given) | 53.9% | 92% | 62% | 66.3% | 42.5% | 24.5% | 73.5% | – |
| CN(C)CC(=O)c1ccc2cc(Br)c3ccccc3c2c1 | 37.1% | 60.2% | 83.6% | 54.7% | 63.6% | 49.3% | 63.7% | – |
| CCCCCCCCCCCC1=NC(C)(C)CN1CCO | 65.2% | 80.6% | 8.66% (active) | 23.1% | 30.3% | 17.8% | 29.1% | – |
| COc1ccc2nc3cc(Cl)ccc3c(NC(=O)CSc3ccc(Cl)cc3)c2c1 | -79.6% (active) | -98.7% (active) | -82.4% (active) | -80.4% (active) | -60% (active) | -94.4% (active) | -75.4% (active) | – |
| CC1=C(/C=C/C(C)=C/C=C(C(=O)O)\C(C)=C\C(=O)O)C(C)(C)CCC1 | 101% | 100% | 116% | 108% | 93.8% | 105% | 110% | – |
| O=C1Nc2ccc(Cl)cc2/C1=C\c1c(-c2ccc(F)cc2)nc2ccccn12 | 9.64% (active) | 15.7% | -34.5% (active) | 8.89% (active) | -9.38% (active) | -78.7% (active) | -32.1% (active) | 44.7% |
| COc1cc(NCC(O)CN(CC(C)C)CC(C)C)c2ncccc2c1 (stereo not given) | 1.96% (active) | 95.2% | 107% | 74.9% | -25.6% (active) | 80.2% | 96% | – |
| Nc1ccc(C2=NNC(=O)Cc3cc4c(cc32)OCCO4)cc1Cl | 44.2% | 48.5% | -19.2% (active) | 18.7% | 18.8% | 20.1% | 16% | – |
| C[C@H](NC(=O)c1snnc1C1CC1)c1c(F)cccc1Cl | 258% | 139% | 106% | 106% | 98.7% | 122% | 114% | 95.7% |

| Structure (SMILES) | growth [1] | growth [2] | growth [3] | growth [4] | growth [5] | growth [6] | growth [7] | growth [8] |
| --- | --- | --- | --- | --- | --- | --- | --- | --- |
| COc1ccc(/C=C/c2nc3ccccc3c(=O)n2-c2ccc(C#Cc3ccc(C(C)(C)C)cc3)cc2C)c(OC)c1 | 85.5% | 99.4% | 91.8% | 86.7% | 105% | 69% | 88.1% | – |
| O=C(Nc1ccc(Cl)cc1)c1cc(-c2ccc(Cl)cc2)c2sc(=O)[nH]c2n1 | -22.8% (active) | 1.28% (active) | 7.39% (active) | 8.1% (active) | 0.758% (active) | 0.269% (active) | 4.21% (active) | – |
| COc1cc(-c2nc(-c3ccc(-c4nc5ccc(F)cc5[nH]4)cc3)no2)cc(OC)c1OC | 8.56% (active) | 35.7% | 46.8% | 55.3% | 41.1% | 28.2% | 11.5% | – |
| COc1ccc2c(c1)N(Cc1ccc(Cl)cc1)CCC2N1CCCC1=O (stereo not given) | 31.5% | 16.1% | 46.2% | 72.1% | 35.5% | 55.1% | 50.4% | – |
| S=C(Nc1ccc(Cl)cc1)Nc1ccc(Cl)cc1 (tested in a mixture with another compound) | 11.6% | 12.8% | 3.6% (active) | 11.8% | 7.15% (active) | 0.154% (active) | 3.43% (active) | – |
| COc1ccc(Cl)cc1Nc1nc(C(F)(F)F)ccc1C(=O)NN | 29.4% | 20.2% | 40.2% | 88.6% | 90.4% | 38.8% | 38.6% | – |
| Cn1c(=O)c2c(nc(N/N=C/c3ccccc3Cl)n2C)n(C)c1=O | 105% | 102% | 109% | 108% | 96.2% | 97.5% | 140% | – |
| Nc1cc(C(=O)O)cc(C(=O)O)c1 | 97.1% | 107% | 108% | 110% | 99.8% | 101% | 111% | – |
| O=C1Nc2ccccc2/C1=C\c1nc(C2CCN(S(=O)(=O)c3ccc(F)cc3)CC2)n2ccccc12 | 48.1% | 2.09% (active) | 70.8% | 82.8% | 48.7% | 64.8% | 65.8% | – |
| Cc1c(C(=O)Nc2ccccc2F)sc2c(=O)[nH]cnc12 | 90% | 85.3% | 6.84% (active) | 76.8% | 76.9% | 88.6% | 61.8% | – |
| CCN(CC)c1ccc(/C=N/NC(=O)c2ccc(S(C)(=O)=O)cc2)c(O)c1 | 30% | 30.7% | 37.2% | 33.1% | 8.79% (active) | – | 25.9% | 39.6% |
| c1ccc(-c2nnn(-c3ccccc3)n2)cc1 | 108% | 87.5% | 106% | 113% | 71% | – | 107% | 107% |
| COc1ccc2[nH]cc(C3(c4c[nH]c5ccc(OC)cc45)C(=O)Nc4ccc(Cl)cc43)c2c1 | 76.4% | 93.7% | 23.3% | 30% | – | 64.3% | 14.8% | 58% |
| CCN(CC)CCCC(C)Nc1ccnc2ccc(Oc3ccccc3)cc12 (stereo not given) | 70.7% | 67.3% | 25.8% | 81.3% | 69% | – | 86.3% | 84% |
| NC(N)=NC1CCCCC1 | 103% | 105% | 104% | 100% | 96.4% | – | -69% (active) | 104% |
| C=CCOc1ccc2c(C)cc(=O)oc2c1 | 105% | 109% | 98.3% | 109% | 98.2% | – | 105% | 100% |
| Cc1ccc(C(=O)CC(=O)C(F)(F)C(F)(F)C(F)(F)F)s1 | 108% | 103% | 99% | 103% | 105% | – | 112% | 105% |
| CCN1C(=O)N(CC)C2C1NN=c1s/c(=C\c3ccco3)c(=O)n12 (stereo not given) | 27.8% | 53.9% | -56.9% (active) | 20.2% | 12.1% | – | 15.9% | 23% |
